From PubChem
An excerpt weighted towards active compounds, which were near 11% of everything screened.
HPGD inh – HPGD (human) dehydrogenase inhibition; P15428; purified HPGD, NADH fluorescence kinetic, PGE2 substrate; Potency, µM, actives largely listed as inhibitors; hit rate 4.3% among 150,000
Target sequence (P15428 whole entry, looked up): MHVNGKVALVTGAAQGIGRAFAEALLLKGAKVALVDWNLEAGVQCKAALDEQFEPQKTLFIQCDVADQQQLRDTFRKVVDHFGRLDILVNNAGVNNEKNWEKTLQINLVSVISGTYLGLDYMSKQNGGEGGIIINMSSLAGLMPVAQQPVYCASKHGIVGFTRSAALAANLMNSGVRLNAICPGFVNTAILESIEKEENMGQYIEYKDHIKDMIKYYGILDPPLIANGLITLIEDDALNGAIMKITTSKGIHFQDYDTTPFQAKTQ
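20 nM HPGD preincubated 15 min at room temperature with compound in 50 mM Tris-HCl pH 8, 0.01% Tween 20. Started with 1 mM NAD+ and 30 uM prostaglandin E2; NADH fluorescence (360/450 nm) read 5 times over 30-s intervals, last minus first.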
ALDH1A1 inh – blocks purified human ALDH1A1 activity; Purified ALDH1A1, NADH fluorescence, propionaldehyde substrate; hit rate 7.3% among 220,000; AID 1030; Potency, µM (series often up to 75.3 µM), hits mostly inhibitors; P00352
PNC inhibitor – inhibitors of perinucleolar compartment assembly | PC3M PTB-GFP, PNC prevalence imaging, 16 h; stronger effect = lower value | activity change (PNC), negative = inhibition, % at 10 µM | hit rate 3.1% among 140,000;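 active = readout at or below -70, meaning at least 70% loss of cells showing the perinucleolar compartment, a nuclear body marking cancer cells; inconclusive = readout between -30 and a set limit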
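Compounds are pinned in duplicate onto adhered PC3M cells stably expressing GFP-tagged PTB and incubated 16 h at 37 C. Cells are then fixed, nuclei stained with Hoechst, and PNC-positive cells counted.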
IMPase inh – cell-permeable inhibitors of inositol monophosphatase (IMPase); inhibition (IP1 accumulation), % at 46.1 µM; CHO-M1 cells, IP1 accumulation, HTRF TR-FRET ratio; P97697; AID 901; 120,000 tested, under 10 active; active = well fitted curve in the direction sought with a large enough effect in the signal ratio, not every such curve was filed as active; inconclusive = small, poorly fitted or top-dose-only effect, or a change in a side signal; inactive = no such curve, though single readings can be large or run the other way; the % refers to the signal ratio;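 note: cells stimulated with carbachol in lithium chloride buffer; higher means more IMPase inhibition seen as more IP1 and lower FRET ratio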
Target sequence (P97697 whole entry, looked up): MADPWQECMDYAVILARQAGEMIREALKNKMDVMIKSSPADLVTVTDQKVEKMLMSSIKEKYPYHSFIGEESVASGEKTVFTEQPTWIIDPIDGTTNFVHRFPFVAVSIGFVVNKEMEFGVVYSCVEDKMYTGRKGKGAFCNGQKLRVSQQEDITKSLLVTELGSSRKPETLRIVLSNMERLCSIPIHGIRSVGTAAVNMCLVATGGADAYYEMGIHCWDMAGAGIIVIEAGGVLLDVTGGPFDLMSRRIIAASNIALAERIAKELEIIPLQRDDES
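In this qHTS, compounds (final up to 46 uM) act on CHO-M1 cells that are then activated through the M1 receptor with carbachol, in pH 7.4 buffer containing 50 mM LiCl, for 30 min. IP1 accumulation is quantified by the IP-One immunoassay.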
IMPase Li inh – membrane-permeable IMPase blocker, potentiated with lithium; CHO-M1 cells, IP1 TR-FRET (IP-One), carbachol + lithium; Potency, µM (highest dose often 59.4 µM), actives largely listed as inhibitors; hit rate 0.35% among 210,000; AID 1457; active = well fitted inhibition curve with a large enough effect; inconclusive = small, poorly fitted or top-dose-only effect; inactive = no such curve, though single readings can be large or run the other way;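 note: IP1 builds up when IMPase is blocked and the TR-FRET signal falls; nearly all actives have a fitted effect of over 50% in size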
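CHO cells stably expressing M1 receptor (2000/well) were cultured 16–30 h, then exposed to compounds with a small lithium addition for 30 min at 37C. IP1 was measured by TR-FRET competition; AC50 from Hill fits.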
A number is an active result; [ ] = another dose, or the depositor's remark. Unless noted, calls come from the whole dose curve; as a rule, active = well fitted inhibition curve with a large enough effect (not every such curve was filed as active); inconclusive = small, poorly fitted or top-dose-only effect, or another doubt; inactive = no such curve, though single readings can be large or run the other way.

For Cc1[nH]c(=S)c(C#N)c(C)c1C(=O)Nc1ccccc1 the results were HPGD inh 22µM, ALDH1A1 inh inconclusive, PNC inhibitor inactive, IMPase inh inactive and IMPase Li inh inactive.
Screening CC1(C)CC(=O)C=C(OC(=O)c2ccc(Cl)cc2)C1 returned HPGD inh 14µM, ALDH1A1 inh inactive, PNC inhibitor inactive, IMPase inh inactive and IMPase Li inh inactive.
Screening CC(=O)N1CCC2(CC1)C(C#N)=C(N)Oc1n[nH]c(CSc3ccc(C)cc3)c12 returned HPGD inh inactive, ALDH1A1 inh 10µM, PNC inhibitor inconclusive, IMPase inh inactive and IMPase Li inh inactive.
CCC(CC)C(=O)Nc1cc([N+](=O)[O-])ccc1Cl was read as HPGD inh inactive, ALDH1A1 inh inactive, PNC inhibitor -116 and IMPase Li inh inactive.
For Nn1c(=O)c2ccccc2n2c(SCc3ccccc3)nnc12 the results were HPGD inh inactive, ALDH1A1 inh 14µM, PNC inhibitor inconclusive, IMPase inh inactive and IMPase Li inh inactive.
Screening COc1c2ccoc2nc2c(OC)c(O[C@@H]3O[C@H](C)[C@@H](O)[C@@H](O)[C@H]3O)ccc12 returned HPGD inh inconclusive, ALDH1A1 inh inconclusive and IMPase Li inh inactive.
Cc1cc(O)c(C(C)C)cc1Cl was read as HPGD inh inactive, ALDH1A1 inh inactive and IMPase Li inh inactive.
N#CC1=C(N)N(c2ccccc2C#N)C2=C(C(=O)CCC2)C1c1ccsc1 (configuration not stated) was read as HPGD inh inactive, ALDH1A1 inh 25µM, PNC inhibitor inactive, IMPase inh inactive and IMPase Li inh inactive.
`CCn1cc(/C=N\NC(=O)c2ccc(Cl)cc2)cn1` gave HPGD inh inactive, ALDH1A1 inh inactive, PNC inhibitor inconclusive and IMPase Li inh inactive.
CCOC(=O)c1sc2nc(C3CC3)cc(-c3ccc(OC)cc3)c2c1N was read as HPGD inh inconclusive, ALDH1A1 inh inconclusive, PNC inhibitor inconclusive, IMPase inh inactive and IMPase Li inh inactive.
Screening O=C(CSc1nnc(-c2ccccc2Br)o1)N1CCc2ccccc2C1 returned HPGD inh 25µM, ALDH1A1 inh inconclusive, PNC inhibitor inactive, IMPase inh inactive and IMPase Li inh inactive.
CCC(Sc1ncnc2sc3c(c12)CCCC3)C(=O)OCC(C)C (configuration not stated) was read as IMPase inh inactive.
CCCCC/C=C\C=C\C(O)CCCCCCCC(=O)O (configuration not stated) was read as HPGD inh inactive, ALDH1A1 inh inactive and IMPase Li inh inactive.
Screening CCOC(=O)CSc1nnc(CSc2nc3sc4c(c3c(=O)[nH]2)CCC4)n1C returned HPGD inh 8.9µM, ALDH1A1 inh inactive, PNC inhibitor inactive, IMPase inh inactive and IMPase Li inh inactive.
Nc1cnn(Cc2ccc(F)cc2)c1 was read as ALDH1A1 inh inactive and IMPase Li inh inactive.
COCCNC(=O)CNC(=S)N(CCCN1CCOCC1)Cc1cccs1 was read as ALDH1A1 inh inactive and IMPase Li inh inactive.
COc1ccc(Nc2nc(N/N=C/c3ccc(N(C)C)cc3)nc(C)c2[N+](=O)[O-])cc1 was read as HPGD inh inactive, ALDH1A1 inh 7.9µM, PNC inhibitor inactive and IMPase Li inh inactive.
CCOC(=O)c1sc(N)c(C(=O)Nc2ccccc2OC)c1C was read as ALDH1A1 inh 4.5µM and IMPase Li inh inactive.
Screening CC(C)CN(C(=O)c1nn(C)c(=O)c2ccccc12)c1nc2ccccc2s1 returned HPGD inh inactive, ALDH1A1 inh inactive, PNC inhibitor inactive, IMPase inh inactive and IMPase Li inh inactive.
CN(C)c1ccc(NC(=O)c2cccc(N3C(=O)CCC3=O)c2)cc1 was read as HPGD inh inactive, ALDH1A1 inh 19µM, PNC inhibitor inactive, IMPase inh inconclusive and IMPase Li inh inactive.
`CC1(C)C2CCC1(C)C1(C2)NC(=O)c2ccccc2O1` (configuration not stated) gave HPGD inh inactive, ALDH1A1 inh inactive, PNC inhibitor inactive and IMPase Li inh inactive.
`Cc1nc(N2CCOCC2)c2nc(-c3ccccc3)n(CC3CCN(C)CC3)c2n1` gave HPGD inh inconclusive, ALDH1A1 inh inconclusive and IMPase Li inh inactive.
For COc1cccc(Nc2nc3cc(Cl)c(Cl)cc3nc2-n2nc(C)cc2C)c1 the results were IMPase inh inactive.
Cc1nn(C(=O)c2cccnc2)c(C)c1Sc1ccc(Br)cc1 was read as HPGD inh 14µM, ALDH1A1 inh inactive, PNC inhibitor inactive, IMPase inh inactive and IMPase Li inh inactive.
CC1=CC(C)(C)Nc2ccc(OS(=O)(=O)c3ccc(C)cc3)cc21 was read as HPGD inh inconclusive, ALDH1A1 inh 1.1µM, PNC inhibitor inactive, IMPase inh inactive and IMPase Li inh inactive.
For COc1ccc(N2CCN(C(=O)CSc3nnc(-c4ccco4)n3C)CC2)cc1 the results were ALDH1A1 inh inconclusive and IMPase Li inh inactive.
For CO[C@@H]1/C=C\CC(=O)N[C@@H](C)C(=O)OC[C@@H](OC)[C@H](C)/C=C\CC(=O)OC[C@H]1C the results were ALDH1A1 inh inactive[13.5 µM].
Screening COc1ccc(CC(=O)NCCC(C)C)cc1S(=O)(=O)N1CCOCC1 returned ALDH1A1 inh inactive and IMPase Li inh inactive.
For COCCCNC(=O)c1nc2c(nnn2Cc2cc(C)ccc2C)c(=O)[nH]1 the results were HPGD inh 0.45µM, ALDH1A1 inh inactive, PNC inhibitor inactive, IMPase inh inactive and IMPase Li inh inactive.
Screening CCOc1ccc(NC(=O)c2cc3c(n(-c4ccc(OC)cc4)c2=O)CC(C)(C)CC3=O)cc1 returned IMPase inh inactive.
Screening COc1cc2c(cc1OC)C1=C(C#N)CC/C(=N\S(=O)(=O)c3ccccc3)N1CC2 returned HPGD inh inconclusive, ALDH1A1 inh inactive, PNC inhibitor inactive, IMPase inh inactive and IMPase Li inh inactive.
Screening CCn1cnc2sc(C(=O)N(Cc3ccc(N(C)C)cc3)Cc3ccco3)c(C)c2c1=O returned HPGD inh inactive, ALDH1A1 inh 8.9µM, PNC inhibitor inconclusive, IMPase inh inactive[1.84 µM] and IMPase Li inh inactive.
Cc1ccc(S(=O)(=O)/C(C#N)=C/c2c(N3CCN(C)CC3)nc3c(C)cccn3c2=O)cc1 was read as HPGD inh inconclusive, ALDH1A1 inh inconclusive, PNC inhibitor inactive, IMPase inh inactive and IMPase Li inh inactive.
`Cc1ccc(-n2c(N)c(C(N)=O)sc2=S)cc1` gave HPGD inh 7.94µM, ALDH1A1 inh 4.47µM, PNC inhibitor inactive, IMPase inh inactive and IMPase Li inh inactive.
For O=C(CSc1cccc[n+]1[O-])Nc1ccccc1Oc1ccccc1 the results were ALDH1A1 inh 14µM and IMPase Li inh inactive.
For O=C(c1cccc(F)c1)N1CCC2(CCCN(Cc3nccs3)C2)CC1 the results were HPGD inh inactive, ALDH1A1 inh inactive and IMPase Li inh inactive.
